From PubChem BioAssay AID1159580 (chemical genetic matrix, 2015)
The whole screen tested about 5,500 compounds, of which about 2,000 (36%) were called active. Roughly 18% stayed inconclusive and do not appear here. Cut-off read from the data, not from the text of the source: active = normalized growth mostly below about 0.91 (no sharp cut-off); inconclusive = no clear call, values can overlap the other calls; inactive = mostly above about 0.92. The list shows a part of the results.

Experiment: chemical genetic growth profiling, strain panel (AID 1159580);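 note: tested at 20 µM; growth read once vehicle control cultures reached saturation at 30 °C; 1 = growth at the plate median or of vehicle wells; lower values mean less growth of the strain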
Conditions: S. cerevisiae deletion strains, growth OD

Measured: normalized growth

CC(C)(C)NCC(O)c1cc(Cl)c(N)c(Cl)c1 (centres undefined)
inactive: locus YAL013W, strain DEP1, active compounds read low 1.01 | locus YAL021C, strain ccr4, active compounds read low 0.985 | locus YAL026C, strain drs2, active compounds read low 1 | locus YAL030W, strain snc1, active compounds read low 1 | locus YBL061C, strain skt5, active compounds read low 1 | locus YBR009C, strain hhf1, active compounds read low 1 | locus YBR021W, strain FUR4, active compounds read low 1 | locus YBR023C, strain chs3, active compounds read low 1 | locus YBR171W, strain sec66, active compounds read low 1 | locus YBR229C, strain ROT2, active compounds read low 1.01 | locus YBR231C, strain swc5, active compounds read low 0.992 | locus YBR279W, strain paf1, active compounds read low 1.01 | locus YCL011C, strain gbp2, active compounds read low 1.01 | locus YCL016C, strain dcc1, active compounds read low 0.998 | locus YCL029C, strain bik1, active compounds read low 0.993 | locus YCL061C, strain MRC1, active compounds read low 1.01 | locus YCL069W, strain vba3, active compounds read low 0.992 | locus YCR088W, strain abp1, active compounds read low 0.998 | locus YDL005C, strain med2, active compounds read low 0.996 | locus YDL035C, strain GPR1, active compounds read low 1.01 | locus YDL040C, strain nat1, active compounds read low 0.988 | locus YDL074C, strain BRE1, active compounds read low 1 | locus YDL101C, strain DUN1, active compounds read low 1.01 | locus YDL134C, strain PPH21, active compounds read low 1.02 | locus YDL185W, strain tfp1, active compounds read low 1 | locus YDL192W, strain arf1, active compounds read low 1 | locus YDR001C, strain nth1, active compounds read low 0.995 | locus YDR069C, strain doa4, active compounds read low 0.989 | locus YDR101C, strain arx1, active compounds read low 0.983 | locus YDR137W, strain rgp1, active compounds read low 1 | locus YDR150W, strain NUM1, active compounds read low 1.02 | locus YDR159W, strain sac3, active compounds read low 0.978 | locus YDR162C, strain NBP2, active compounds read low 1 | locus YDR195W, strain ref2 0.961 | locus YDR297W, strain sur2, active compounds read low 1 | locus YDR318W, strain mcm21, active compounds read low 0.994 | locus YDR334W, strain swr1, active compounds read low 1 | locus YDR335W, strain msn5, active compounds read low 0.994 | locus YDR388W, active compounds read low 0.992 | locus YDR392W, strain spt3, active compounds read low 0.876 | locus YDR502C, strain sam2, active compounds read low 1.01 | locus YEL003W, strain gim4, active compounds read low 1 | locus YEL037C, strain rad23, active compounds read low 0.998 | locus YEL061C, strain CIN8 (second series), active compounds read low 1 | locus YEL061C, strain CIN8, active compounds read low 1.01 | locus YER015W, strain faa2, active compounds read low 0.999 | locus YER016W, strain bim1, active compounds read low 1 | locus YER110C, active compounds read low 0.998 | locus YER111C, strain swi4, active compounds read low 1.01 | locus YER155C, strain BEM2 (second series), active compounds read low 1.01 | locus YER155C, strain BEM2, active compounds read low 1.02 | locus YER167W, strain BCK2, active compounds read low 1.01 | locus YFR010W, strain ubp6, active compounds read low 0.994 | locus YGL078C, strain dbp3, active compounds read low 1.01 | locus YGL086W, strain mad1, active compounds read low 0.997 | locus YGL167C, strain pmr1, active compounds read low 1 | locus YGL173C, strain kem1, active compounds read low 0.996 | locus YGL227W, strain vid30, active compounds read low 1 | locus YGL240W, strain doc1, active compounds read low 0.98 | locus YGL248W, strain PDE1, active compounds read low 1 | locus YGL253W, strain hxk2, active compounds read low 0.984 | locus YGR078C, strain PAC10, active compounds read low 1.01 | locus YGR135W, strain pre9, active compounds read low 1.01 | locus YGR229C, strain SMI1, active compounds read low 1.01 | locus YGR252W, strain gcn5, active compounds read low 1.04 | locus YHR013C, strain ard1, active compounds read low 0.983 | locus YHR027C, strain rpn1, active compounds read low 0.994 | locus YHR030C, strain SLT2, active compounds read low 1.01 | locus YHR079C, strain IRE1 (second series), active compounds read low 1 | locus YHR094C, strain hxt1, active compounds read low 1 | locus YHR129C, strain ARP1, active compounds read low 1.02 | locus YHR142W, strain chs7, active compounds read low 0.997 | locus YHR200W, strain rpn10, active compounds read low 1 | locus YIL066C, strain RNR3, active compounds read low 1.01 | locus YIL073C, strain SPO22, active compounds read low 1 | locus YIL125W, strain kgd1, active compounds read low 1 | locus YIR030C, strain dcg1, active compounds read low 0.995 | locus YJL092W, strain hpr5, active compounds read low 0.997 | locus YJL095W, strain BCK1 (second series), active compounds read low 1 | locus YJL095W, strain BCK1, active compounds read low 1.01 | locus YJL115W, strain asf1, active compounds read low 1 | locus YJL129C, strain trk1, active compounds read low 0.996 | locus YJL134W, strain LCB3, active compounds read low 1.01 | locus YJL154C, strain vps35, active compounds read low 1 | locus YJL164C, strain tpk1, active compounds read low 1 | locus YJL166W, strain qcr8, active compounds read low 0.991 | locus YJL168C, strain set2, active compounds read low 0.992 | locus YJL187C, strain SWE1 (second series), active compounds read low 1.01 | locus YJL187C, strain SWE1, active compounds read low 1
